This is a sample that favours compounds with a hit; in the whole collection about 7.4% have one here.
Rab9 promoter act: Rab9 promoter activation; Huh7 Rab9 promoter-luciferase reporter, luminescence, 24 h; AID 485297; Potency, µM (top dose mostly 9.22 µM), for inactives: at the top dose activation, negative = inhibition, most hits filed as activators; hit rate 2.8% among 320,000; note: % of control where 0% means no effect; nearly all actives have a fitted effect of over 60% in size
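Rab9 promoter-driven luciferase in stably transfected Huh7 cells; 1500 cells/well rested 2 h, exposed to compound in DMSO for 24 h at 37 °C, 5% CO2. Luminescence read 10 min after adding luciferase reagent at ambient temperature.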
ELG1 genotox: induces genotoxicity in HEK293T cells with luciferase-tagged ELG1; HEK293T ELG1-luciferase reporter, luminescence, 16 h; Potency, µM (doses to about 46 µM), inactives show at the highest dose activity change, positive = activation, most hits filed as activators; hit rate 1.3% among 330,000; AID 504466; note: % of control where 0% means no effect; nearly all actives have a fitted effect of over 60% in size
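Genotoxic stress is detected as increased luminescence from luciferase-tagged ELG1 in HEK293T cells, measured with ONE-Glo after a 16 hr treatment at 37 °C.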
SMN2 splice enh: increases expression of the SMN2 splice variant | HEK293 SMN2-luciferase splicing reporter, luminescence, 30-36 h | hit rate 2.8% among 210,000 | Potency, µM (top dose mostly 46.1 µM), inactives show top-dose activity change, positive = activation, hits mostly activators; note: % of control where 0% means no effect; nearly all actives have a fitted effect of over 55% in size
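HEK293 cells carry an SMN2 […]–luciferase reporter in which exon 7 inclusion puts luciferase in frame. Cells were plated 10-12 h before compound addition, then incubated 30-36 h at 37C. ONE-Glo luminescence was read; sodium butyrate at 4.5 mM final served as control.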
FLuc counter: inhibits or activates purified firefly luciferase, miR-21 counter-screen; purified FLuc, Km substrates, luminescence inhibition; Potency, µM (top dose mostly 57.5 µM), without a hit: at the highest dose activity change, negative = inhibition, hits mostly inhibitors; hit rate 6.9% among 360,000; AID 588342;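 note: plate controls were vehicle for no effect and reference inhibitor for full effect; nearly all actives have a fitted effect of over 55% in size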
Target sequence (P08659 whole entry, looked up): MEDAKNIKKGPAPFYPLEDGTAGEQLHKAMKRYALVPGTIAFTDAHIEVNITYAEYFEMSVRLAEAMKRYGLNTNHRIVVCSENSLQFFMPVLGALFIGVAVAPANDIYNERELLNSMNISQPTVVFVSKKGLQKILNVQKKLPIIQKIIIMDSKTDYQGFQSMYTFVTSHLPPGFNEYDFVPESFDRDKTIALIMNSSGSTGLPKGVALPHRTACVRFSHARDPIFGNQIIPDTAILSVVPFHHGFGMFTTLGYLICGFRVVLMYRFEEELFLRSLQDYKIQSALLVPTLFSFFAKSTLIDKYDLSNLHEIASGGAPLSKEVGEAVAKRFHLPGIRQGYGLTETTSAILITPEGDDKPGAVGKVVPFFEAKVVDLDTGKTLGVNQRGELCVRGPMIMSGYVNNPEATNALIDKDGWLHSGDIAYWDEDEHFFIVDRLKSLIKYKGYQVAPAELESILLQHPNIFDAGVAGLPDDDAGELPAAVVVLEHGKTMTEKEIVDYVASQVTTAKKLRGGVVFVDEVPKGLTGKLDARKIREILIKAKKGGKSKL
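Purified P. pyralis luciferase (10nM final) with 10uM D-luciferin and 10uM ATP (Km levels) in 50mM Tris acetate pH 7.5, 10mM Mg acetate, 0.01% Tween-20, 0.05% BSA; qHTS 6-point titration, ~60 µM downward; luminescence read.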
NPC1 promoter act: NPC1 promoter activation; Potency, µM (series often up to 9.22 µM), for inactives: at the top dose activation, actives largely listed as activators; AID 485313; hit rate 2.4% among 320,000; Huh7 NPC1 promoter luciferase reporter, 24 h; note: % of control where 0% means no effect; nearly all actives have a fitted effect of over 60% in size
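Huh7 cells stably carrying NPC1 promoter–luciferase, plated in Opti-MEM with 10% FBS for 2 h, were exposed to compound in DMSO for 24 h at 37 °C; luciferase reagent was added for 10 min and luminescence read.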
Starred values were filed as active, the others as inactive; ? = inconclusive; . = no result shown; [ ] = another dose, or the depositor's remark. Calls come from the whole dose curve; as a rule, active = well fitted curve in the direction sought with a large enough effect; inconclusive = small, poorly fitted or top-dose-only effect, or another doubt; inactive = no such curve, though single readings can be large; an effect the other way counts as inactive or inconclusive. Potency is the fitted concentration of half-maximal effect.

SMILES | Rab9 promoter act | ELG1 genotox | SMN2 splice enh | FLuc counter | NPC1 promoter act
COc1ccc2c(c1)Cc1sc(NC(C)=O)nc1-2 | 0.79µM* | 8.2µM* | 5.6µM* | 4.8µM* | 1µM*
COc1cc(C(=O)Nc2cccc(-c3cn4cccnc4n3)c2)cc(OC)c1OC | 6% | -10% | -18% | ? | 0%
COC(=O)/C=C1\S/C(=N/N=C/c2ccco2)NC1=O | -4% | -6% | 4% | ? | -6%
O=C(CCNC(=O)c1ccccc1Cl)Nc1nc(-c2ccccc2Cl)cs1 | 1% | 14% | 3% | 17µM* | 8%
Nc1nnc(SCCCOc2ccc(F)cc2)s1 | 3% | -5% | . | 15µM* | -4%
C/C(CC(=O)N1CCN(C=O)CC1)=N\NC(=O)c1ccc([N+](=O)[O-])cc1 | -6% | 6% | . | ? | 0%
Nc1ccc(N)c([N+](=O)[O-])c1 | . | . | 10% | . | .
Cc1cc(C)c2[nH]c(C(=O)Nc3ccc4c(c3)OCO4)cc2c1 | ? | 1% | . | 12µM* | ?
Clc1ccsc1-c1ccnc(-n2cccc2)n1 | -2% | 12% | 7% | 17µM* | 12%
COc1ccc(-n2nnc(C(=O)Nc3ccccc3F)c2N)cc1 | . | . | 7.1µM* | 2.4µM* | .
c1ccc(CSc2ccc(-c3cccs3)nn2)nc1 | 2.2µM* | 17% | 16µM* | 24µM* | 3.5µM*
CCc1cccc(NC(=O)Cn2c(=O)n(CCC(=O)NCc3ccccc3Cl)c(=O)c3sccc32)c1 | . | . | -1% | 3% | .
Cc1ccc(Cl)cc1N1CCN(C(=O)c2ccc3c(c2)N(Cc2ccccc2)CCS3)CC1 | . | . | 3% | -2% | .
CCN(CC)C(=O)C1CCCN(c2ncnc3c2cnn3-c2ccc(Cl)cc2)C1 (configuration not stated) | -5% | -10% | . | 17µM* | -8%
COc1ccc(S(=O)(=O)N2CCN(C(=O)c3c(C)nn(-c4ccccc4)c3C)CC2)cc1 | -2% | 0% | . | -1% | 2%
O=C(Nc1ccccc1N1CCOCC1)c1ccc(N2CCOCC2)c([N+](=O)[O-])c1 | -1% | -13% | 21% | ? | -3%
Cc1ccc(-c2cc(C(=O)N/N=C/c3ccc(F)cc3)n[nH]2)o1 | 0% | 0% | . | ? | -6%
N#Cc1nc(/C=C/c2ccc(F)cc2)oc1N1CCCCC1 | . | . | 8% | -10% | .
CC1CCCN(CCCNC(=O)c2cc(Sc3ccc(F)cc3)nc3ccccc23)C1 (configuration not stated) | . | . | . | -3% | .
Nc1nc2c(c(=O)[nH]1)N[C@H](CCNc1ccc(C(=O)O)cc1)CN2 | . | . | -4%[9.22 µM] | . | .
CCCCN=Cc1sc2ccc(OCC)cc2c1O | 24% | 14% | 16% | 21µM* | 17%
Cc1cc(C)cc(NC(=O)c2ccc3c(c2)CCN3S(C)(=O)=O)c1 | -5% | 0% | . | ? | 0%
COc1ccc(-c2noc(N3CCN(c4cccc(Cl)c4)CC3)n2)cc1OC | . | . | . | -6% | .
COc1ccc(Nc2cc(C)c3c(O)cccc3n2)cc1 | 20% | 4% | . | 21µM* | 7%
COc1ccccc1NC(=O)Nc1nc(C(C)(C)C)cs1 | 15% | -4% | 6% | 8.5µM* | -3%
SMILES | Rab9 promoter act | ELG1 genotox | SMN2 splice enh | FLuc counter | NPC1 promoter act
CCOC(=O)c1c(C)[nH]c(C)c1S(=O)(=O)N1CCC(C(=O)N2CCN(c3cccc(C)c3)C(C)C2)CC1 (configuration not stated) | . | . | . | -3% | .
O=C(N/N=C/c1cc(Br)cs1)c1ccccc1[N+](=O)[O-] | -16% | -5% | -8% | 1% | -9%
Cc1ccc(-n2nc3c(=O)n(CC(=O)NCCC(C)C)nc(C)c3c2C)cc1 | . | . | . | 3% | .
O=C(c1cccs1)N1CCOCC1 | 2% | 3% | 7% | 1% | -4%
CCN(C(=O)CSc1nc(-c2ccc(C(C)C)cc2)no1)c1ccccc1 | . | . | . | 9.5µM* | .
O=C(CCCC(=O)c1ccc(O)cc1)c1ccc(O)cc1 | ? | 4.6µM* | . | 2.4µM* | 3.5µM*
CC(C)(C)C1CCC2(CC1)CCN(CCCN1CCOCC1)CC2 | . | . | -6%[9.22 µM] | . | .
C(=N/N1CCN(c2ccccc2)CC1)/c1ccncc1 | -8% | -2% | . | -23% | -1%
CCCCS(=O)(=O)c1nc(-c2ccc(Br)cc2)cc(-c2ccccc2)c1C#N | . | . | -109% | 2% | .
O=C(Nc1nccs1)C1CC(=O)N(c2ccc(Cl)cc2)C1 (configuration not stated) | -7% | -6% | -4% | 4% | 0%
COCC(=O)N1CCc2nc(-c3ccccc3)c3c(c2C1)CO[C@@H](C)C3 | . | . | 7%[9.22 µM] | . | .
Cn1c(Cl)nc2ccccc21 | -1% | -3% | ? | 2% | -7%
O=C(Nc1ccccc1)Nc1ccc(F)cc1F | 4.5µM* | ? | ? | 12µM* | ?
CCn1nnc2cc(C(=O)Nc3ccc(Cl)cc3C)ccc21 | . | . | . | -10% | .
O=C(CN1CCCCCC1)Nc1ccccc1[N+](=O)[O-] | 4% | -2% | . | 2% | 2%
CCC(=O)c1ccc(N2CCN(C(=O)c3ccccc3)CC2)c(F)c1 | -12% | -3% | . | 0% | -2%
COc1cc(NC(=O)CSc2nc(-c3ccc(C(C)C)cc3)no2)cc(OC)c1 | . | . | . | 2.7µM* | .
COc1ccc(-c2cn3nc(SCC(=O)NC4CCCCC4)ccc3n2)cc1 | 0.71µM* | ? | . | 0.34µM* | 0.56µM*
O=C(Nc1ccc2nc(-c3cccs3)[nH]c2c1)c1ccco1 | ? | 4% | ? | 7.6µM* | 27%
COc1cc(-c2nc(-c3ccccn3)no2)cc(OC)c1OC | 28% | ? | 17% | ? | ?
O=C(CCCc1ccccc1)c1ccc2c(c1)OCCO2 | -21% | ? | -41% | 0.076µM* | -28%
CCCC(=O)Nc1ccc2nn(-c3ccc(OC)cc3)nc2c1 | 2µM* | ? | . | 5.4µM* | ?
CCN(CC)CCCNC(=O)CSc1nc2nc(C)c(Cc3ccccc3C)c(C)n2n1 | . | . | 7% | -1% | .
COC(=O)C1=C(O)/C(=C\c2cc(C)n(-c3ccccc3F)c2C)N=C1C | 27% | ? | 2% | 0.85µM* | 7%
O=C(COc1ccc(Cl)cc1Cl)Nc1ccccn1 | 0.1µM* | -11% | -13% | 0.076µM* | ?
CCC(C)(C)C1CCC(=NNc2nc3ccccc3[nH]2)CC1 (configuration not stated) | 7% | 2% | 1% | 12µM* | 6%
O=C(COc1ccc(F)cc1)N1CCC(c2ccccc2)C1 (configuration not stated) | ? | ? | 13µM* | 19µM* | 29%
